From PubChem BioAssay AID624330 (Southern Research Specialized Biocontainment Screening …, 2012) come the findings set out here.

Usually inhibition stands for the drop in the measured response relative to a control, in per cent.

The structures appear in SMILES notation. In all, about 340,000 compounds went through this assay and about 2,100 (0.62%) were called active. A selection follows. Measured potencies and affinities stand elsewhere. Values without a mark were called inactive.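 Rule for the calls: active = first-screen hits whose inhibition reached a set limit at any dose in the follow-up dose series; inconclusive = inhibition above the set first-screen limit but never retested; inactive = the rest.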

For the assay, the target named is Rac GTPase-activating protein 1 (Homo sapiens) (UniProt Q9H0H5). The experiment in a line: blockers of MgcRacGAP-driven Rac1 GTP hydrolysis – biochemical, ADP Hunter fluorescence, primary and confirmatory, confirmation (AID 624330).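 Note: fluorescence reports GDP produced by GAP-driven GTP hydrolysis.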 The note with it: MgcRacGAP-stimulated Rac1 GTP hydrolysis, at 30 µM, hits give high values, GST-tagged Rac1 F28L mutant substrate.
Rac GTPase-activating protein 1 (Homo sapiens), sequence (Q9H0H5 whole entry, looked up): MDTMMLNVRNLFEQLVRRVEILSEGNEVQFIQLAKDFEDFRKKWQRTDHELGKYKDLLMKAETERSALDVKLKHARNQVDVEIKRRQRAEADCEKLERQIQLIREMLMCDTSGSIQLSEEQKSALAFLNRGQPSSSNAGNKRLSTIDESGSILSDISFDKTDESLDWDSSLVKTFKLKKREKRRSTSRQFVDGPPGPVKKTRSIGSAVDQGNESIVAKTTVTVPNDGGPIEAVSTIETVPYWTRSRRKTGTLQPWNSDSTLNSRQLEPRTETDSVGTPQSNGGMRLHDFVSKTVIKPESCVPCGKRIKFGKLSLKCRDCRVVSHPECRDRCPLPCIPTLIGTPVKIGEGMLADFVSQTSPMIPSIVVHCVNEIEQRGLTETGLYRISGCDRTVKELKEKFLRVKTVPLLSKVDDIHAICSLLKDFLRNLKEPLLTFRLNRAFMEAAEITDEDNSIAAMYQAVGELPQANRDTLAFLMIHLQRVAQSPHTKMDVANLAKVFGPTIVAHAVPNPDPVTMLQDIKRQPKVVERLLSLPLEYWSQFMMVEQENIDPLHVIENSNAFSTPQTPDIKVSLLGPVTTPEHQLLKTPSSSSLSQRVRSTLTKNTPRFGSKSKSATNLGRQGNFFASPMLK
For the compound `COc1ccc(CNC(N)=O)cc1OC`, the inhibition was 5.81%.

In the case of `CN(C)S(=O)(=O)c1ccc(NC(=O)CN2C(=O)NC3(CCCC3)C2=O)cc1`, the inhibition was 4.79%.

For the compound `CCCN(C(=O)c1c(CC)noc1C)c1c(N)n(Cc2ccccc2)c(=O)[nH]c1=O`, the inhibition was 7.17%.

On to `CC1(NC(=O)N2CCCCC2)CCS(=O)(=O)C1` (configuration not stated), for which the inhibition was 6.45%.

Regarding `O=C1CC(c2ccc(F)cc2)CC(O)=C1C=NCCN1CCNCC1` (configuration not stated), the inhibition is 10.7%.

As to `COc1ccc(-c2csc3ncnc(N4CCN(c5ccccc5OC)CC4)c23)cc1`, the inhibition is 8.39%.

On to `O=C(OCC(=O)N1CCN(C(=O)c2ccco2)CC1)c1ccc(Cl)nc1`, for which the inhibition is 2.2%.

With `COCCNC(=O)c1ccc(N2CC3CC(C2)c2cccc(=O)n2C3)c(NC(=O)c2cc(OC)cc(OC)c2)c1` (configuration not stated), the inhibition is 10.3%.

Take `COc1ccc(CNC(=O)C2CCC(=O)N(CC3CCCCC3)C2)cc1` (configuration not stated): the inhibition is 8.55%.

Turning to `O=C(NN1C(=O)c2ccccc2NC1c1ccc([N+](=O)[O-])o1)c1ccc(Br)cc1` (configuration not stated), the inhibition is 5.26%.

In the case of `O=C(Cn1c(NCCO)nc2ccccc21)NCCc1ccccc1`, the inhibition is 0.41%.

`Nc1nnc(SCC(=O)N2CCN(c3ccccc3)CC2)s1`: the inhibition is 2.87%.

`Cc1nc(Cc2ccccc2)sc1CC#N`: the inhibition was -3.31%.

As for `CC(C)CC(NC(=O)C(Cc1ccc(OCc2ccccc2)cc1)NC(=O)OC(C)(C)C)C(N)=O` (configuration not stated), the inhibition was 10.6%.

Turning to `COc1ccc(CC(=O)Nc2nc(C)cs2)cc1`, the inhibition was 12%.

Consider `Cc1csc(NC(=O)CSc2nc(C)cs2)n1`, for which the inhibition was 3.74%.

As to `COc1ccc(-n2nnnc2SCC(=O)N2CCN(C(=O)c3ccco3)CC2)cc1OC`, the inhibition is 7.68%.

As for `CCCCNC(=O)CSc1nc2ccccc2n1S(=O)(=O)c1ccc(Br)cc1`, the inhibition was 2.01%.

As to `O=[N+]([O-])c1ccccc1/C=N/n1c(-c2ccccc2)n[nH]c1=S`, the inhibition was 16.3%.

In the case of `Cc1ccsc1/C=N/n1c(-c2cc(-c3ccccc3)n[nH]2)n[nH]c1=S`, the inhibition was 11.8%.

On to `O=[N+]([O-])c1ccccc1/C=N/n1c(C(F)(F)F)n[nH]c1=S`, for which the inhibition was 16.4%.

For the compound `Nc1nnnn1/N=C/c1cccc(O)c1`, the inhibition was 5.38%.

As for `Cc1ccc(-c2n[nH]c(=S)n2/N=C/c2sccc2C)cc1`, the inhibition was 5.68%.

`Cc1n[nH]c(=O)n(N=Cc2cccs2)c1=O`: the inhibition was 7.77%.

For `S=c1[nH]nc(-c2cc(-c3ccccc3)n[nH]2)n1/N=C/c1cccs1`, the inhibition was 16.3%.

Turning to `Cc1cc(C)n(/N=C/c2cccc(O)c2)c(=O)c1C(N)=O`, the inhibition was 10.6%.

In the case of `C#CCOCCOCCOCCNc1nc(N2CCN(C(=O)[C@H](CCCCN)n3cc(CN)nn3)CC2)nc(N2CCN(C(=O)[C@H](CCCN=C(N)N)n3cc(C(N)[C@H](C)CC)nn3)CC2)n1` (some centres not stated), the inhibition was 7.55%.

As for `C/C(=N/OC(=O)c1ccccc1Br)c1ccc(C)cc1`, the inhibition is 6.4%.

With `O=C(CN1CCCCCC1)Nc1cc([N+](=O)[O-])ccc1Cl`, the inhibition was 5.34%.

Take `Cc1cnc(NC(=O)c2cccc(S(=O)(=O)N3CCOCC3)c2)s1`: the inhibition is 1.86%.

As to `O=C(CCCOc1ccc(Cl)cc1Cl)N/N=C/c1ccc(Cl)cc1`, the inhibition was 10.9%.

With `O=C1CC2(CCN(C(=O)c3ccccc3[N+](=O)[O-])CC2)Oc2ccccc21`, the inhibition is -0.23%.

`CCOC(=O)c1ccc(N2C(=O)[C@@H](c3ccccc3)[C@H]2c2ccccc2)cc1`: the inhibition was -2.09%.

On to `S=c1[nH]nc(-c2ccccn2)n1/N=C/c1ccc(Br)s1`, for which the inhibition was 18.4%.

With `S=c1[nH]nc(-c2cc(-c3ccccc3)n[nH]2)n1/N=C/c1ccc(Br)s1`, the inhibition is 20.5%.

Regarding `CCCOc1cccc(/C=N/NC(=O)c2csc(C)c2C)c1`, the inhibition was 4.91%.

As to `CCOC(=O)N1CCN(CCc2ccccc2)CC1`, the inhibition was 7.1%.

As to `CC(C)[C@H](NC(=O)c1ccc(Cl)cc1)C(=O)Nc1cccc(S(=O)(=O)N2CCOCC2)c1`, the inhibition is 12.2%.

As to `O=C1ON=C(c2ccccc2)/C1=C/c1ccccc1`, the inhibition is 5.86%.

In the case of `CCOc1cc(/C=C2\C(=O)ON=C2c2ccccc2)ccc1OC`, the inhibition was 24.3%.

For the compound `CCOc1cc(/C=C2/C(=O)ON=C2C)cc(Br)c1O`, the inhibition was 29.1%.

Regarding `COc1ccc(/C=C2\C(=O)ON=C2c2ccccc2)cc1OC`, the inhibition is 16.1%.

As to `O=C1ON=C(c2ccccc2)/C1=C/c1ccc(O)cc1`, the inhibition is 27.7%.

Take `COc1ccc(/C=C2/C(=O)ON=C2c2ccccc2)cc1OC`: the inhibition was 15.4%.

On to `CN(C)c1cccc(NC(=O)CCc2ccccc2)c1`, for which the inhibition was 2.65%.

For the compound `C[C@H](CO)N1C[C@H](C)[C@H](CN(C)C(=O)CCC(F)(F)F)OCc2cnnn2CCCC1=O`, the inhibition is 6.43%.

Regarding `C=CCSc1nnc(-c2ccncc2)n1-c1ccc(OCC)cc1`, the inhibition was 6.74%.

Consider `CC1CCN(S(=O)(=O)c2ccc(C(=O)NCc3cccnc3)cc2)CC1`, for which the inhibition was -0.6%.

On to `C/C(CC(=O)Nc1cccc2c1CCCC2)=N\NC(=O)c1ccccc1N`, for which the inhibition was 5.83%.

As to `CC(C)(C)CC(=O)Nc1nnc(SCC(=O)NC2CCCC2)s1`, the inhibition was 4.93%.

Regarding `CC(C)OC(=O)c1c(NC(=O)c2cnn3c2NC(c2ccccc2)CC3C(F)(F)F)sc2c1CCCC2` (configuration not stated), the inhibition was 10.2%.

Turning to `CCCCCC(=O)Nc1c2c(nc3ccccc13)CCC2`, the inhibition is 8.1%.

`O=C(Nc1c2c(nc3ccccc13)CCCC2)c1ccccc1Cl`: the inhibition is 2.57%.

For the compound `O=C(CCCCCl)Nc1c2c(nc3ccccc13)CCC2`, the inhibition is 0.44%.

Consider `Cc1ccccc1C(=O)Nc1c2c(nc3ccccc13)CCCC2`, for which the inhibition was 10.8%.

On to `CCN1CCN(c2ccc(NC(=O)c3ccc(OC)c(S(=O)(=O)N4CCCC4)c3)cc2)CC1`, for which the inhibition was 4.33%.

`CC(C)N1CCN(Cc2coc3ccccc3c2=O)CC1CCO` (configuration not stated): the inhibition was 10.3%.

`O=C(CSc1nc(=O)n2ccccc2n1)NCCc1ccccc1`: the inhibition was 4.62%.

On to `NC(=O)CC(NC(=O)c1cccc(Br)c1)c1ccc(N2CCN(c3ccccn3)CC2)c([N+](=O)[O-])c1` (configuration not stated), for which the inhibition was 5.09%.

On to `COc1ccccc1/C=C/C(=O)c1cc(Br)ccc1OC(=O)c1ccco1`, for which the inhibition is 8.54%.

For `CC(C)CC(O)(CC(C)C)C(=O)NNc1ccccc1`, the inhibition was 11.2%.

Consider `CCOC(=O)c1nc(Nc2ccccc2)c2ccccc2n1`, for which the inhibition is -2.22%.

On to `CCOC(=O)c1nc(Nc2ccc(C)cc2)c2ccccc2n1`, for which the inhibition was 4.57%.

With `CCN(CC(=O)Nc1ccccc1OC)C(=O)COc1ccc(C#N)cc1`, the inhibition was 2.59%.

As for `COc1ccccc1CN(C)CC(=O)Nc1ccc(Cl)cc1C(F)(F)F`, the inhibition was 18.9%.

Take `COc1ccc(CN(C)CC(=O)Nc2ccccc2C(F)(F)F)c(OC)c1`: the inhibition was 24.5%.

Consider `COc1ccc(CCN=C(N)NS(=O)(=O)c2ccc(F)cc2)cc1OC`, for which the inhibition is 7.56%.

On to `CCC(=O)NC(=S)Nc1ccc(NC(=O)c2cccnc2)cc1`, for which the inhibition is -1.6%.

Consider `Cc1cc2ccccc2n2c(SCC(=O)NCc3cccs3)nnc12`, for which the inhibition was -2.11%.

In the case of `C[C@H](CO)N1C[C@H](C)[C@@H](CN(C)S(=O)(=O)c2cccc(C#N)c2)OCc2cn(nn2)CCCC1=O`, the inhibition was 13.9%.

With `NS(=O)(=O)c1ccc(-c2ccc(C=C3C(=O)c4ccccc4C3=O)o2)cc1`, the inhibition is 2.34%.

As to `NS(=O)(=O)c1ccc(-c2ccc(/C=C3\C(=O)Nc4cc(Cl)ccc43)o2)cc1`, the inhibition was 6.45%.

With `CSc1ccccc1NC(=O)C1CCCN(S(C)(=O)=O)C1` (configuration not stated), the inhibition is -1.03%.

With `C=CCNC(=S)Nc1cccc(NC(=S)NCC=C)c1`, the inhibition is 6.56%.

As for `C=CCNC(=S)Nc1ccc(Cl)cc1`, the inhibition was 3.44%.

On to `CCCCn1c(CCNC(=O)c2cccs2)nc2ccccc21`, for which the inhibition is -1.35%.

For `COc1ccc(O)c(/C=N/NC(=O)c2cccc(N3CCCC3=O)c2)c1`, the inhibition was 3.65%.

`COc1cccc(/C=N/NC(=O)c2ccc(N3CCCC3=O)cc2)c1`: the inhibition is 7.68%.

For `COc1ccc(/C=N/NC(=O)c2ccc(N3CCCC3=O)cc2)cc1`, the inhibition is 7.42%.

In the case of `COc1cccc(/C=N/NC(=O)c2cccc(N3CCCC3=O)c2)c1`, the inhibition was 4.11%.

Turning to `CCN(CCO)C(=O)CC1C(=O)NCCN1Cc1c(F)cccc1Cl` (configuration not stated), the inhibition is 9.19%.

With `CN(Cc1cccc(F)c1)C(=O)CSc1nnc(C2CC2)n1C1CC1`, the inhibition is 7.8%.

As to `CCOc1cc(C(=O)NCC(C)CN(C)C)cc(OCC)c1OCC` (configuration not stated), the inhibition was 1.39%.

Regarding `Cc1ccc(NS(=O)(=O)c2ccc(C)c(NC(=O)c3ccc(S(=O)(=O)N4CCCCCC4)cc3)c2)c(C)c1`, the inhibition is 11.6%.

In the case of `COc1ccc(CN2CCN(CC(=O)Nc3ccccc3C(=O)NC3CC3)CC2)cc1F`, the inhibition was 6.52%.

In the case of `CCCN(CCO)Cc1ccc2ccccc2c1`, the inhibition was 3.4%.

Turning to `CN(C)C(=O)CCc1ccc2c3c([nH]c2c1)[C@]1(C)[C@@H](C(=O)N2CCCCC2)C[C@H](CC(=O)NCc2cccc(C(F)(F)F)c2)C(=O)N1CC3`, the inhibition is 4.55%.

On to `CCOC(=O)CSC1=NC(=O)/C(=C/c2ccc(OC)cc2)S1`, for which the inhibition was 16.1%.

`CCOC(=O)CSC1=NC(=O)/C(=C/c2ccc(Br)cc2)S1`: the inhibition was 19.4%.

Regarding `CCN1C[C@@H]2[C@@H]3C(=O)N(Cc4ccccc4)C(=O)[C@@H]3[C@](Cc3ccccc3)(C1=O)N2C(=O)c1ccc(Cl)cc1`, the inhibition was 6.26%.

Consider `COc1ccc(C(=O)CC(=O)C(=O)Nc2ccc(OC)c(Cl)c2)cc1`, for which the inhibition is 5.32%.

`CN(C(=O)CCc1nc(-c2ccccc2F)no1)c1ccccc1`: the inhibition was -0.78%.
